Pf growth 48h – Primary qHTS for delayed death inhibitors of the malarial parasite plastid, 48 hour incubation | P. falciparum luciferase growth in erythrocytes, 48 h | Potency, µM (top dose mostly 28.7 µM), without a hit: top-dose activity change, negative = inhibition, usual class: inhibitors | actives 5.9% (n = 310,000) | AID 504832, 2011; note: potency is the fitted concentration of half-maximal effect; % is set by controls: 0 for no effect and ±100 for the full control effect
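In quantitative HTS format, infected erythrocytes bearing luciferase-reporter parasites were treated for a single generation at 37 C. Luminescence after adding detection reagent served as the growth measure.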
Pf growth 96h – Primary qHTS for delayed death inhibitors of the malarial parasite plastid, 96 hour incubation; Potency, µM (highest dose often 28.7 µM), for the others: top-dose activity change, negative = inhibition, actives largely listed as inhibitors; P. falciparum luciferase reporter growth, 96 h; actives 6.9% (n = 320,000); note: potency is the fitted concentration of half-maximal effect; % is set by controls: 0 for no effect and ±100 for the full control effect
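Delayed-death screen, second-generation endpoint: infected erythrocytes, 2% hematocrit, 0.05% parasitemia final; 96 hours at 37 C, 5% CO2; luciferase detection reagent; luminescence decrease equals reduced growth.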
CHX counter – Cycloheximide Counterscreen for Small Molecule Inhibitors of Shiga Toxin; actives 12% (n = 300,000); AID 2314, 2010; max response, %; cell reporter, cycloheximide protein synthesis inhibition counterscreen; in the data active = max response mostly above about 13%, no sharp cut-off; inactive = mostly below about 14%; note: read at 38.3 µM for the half of the compounds with a filed dose; 0% is about no effect
LASV entry inh – qHTS for Inhibitors of binding or entry into cells for Lassa Virus; Lassa virus pseudotype entry inhibition, cell reporter; Potency, µM (titrated, usually from 37.9 µM), without a hit: top-dose activity change, negative = inhibition, actives largely listed as inhibitors; actives 1.2% (n = 300,000); AID 540256, 2011; calls by dose curve; tested in HEK293 cells; note: potency is the fitted concentration of half-maximal effect; % is set by controls: 0 for no effect and ±100 for the full control effect; nearly all actives have a fitted effect of over 50% in size
MARV entry inh – qHTS for inhibitors of binding or entry into cells for Marburg Virus; Marburg virus pseudotyped entry inhibition, cell reporter; Potency, µM (titrated, usually from 37.8 µM), without a hit: at the highest dose activity change, negative = inhibition, usual class: inhibitors; actives 1.8% (n = 300,000); AID 540276, 2011; calls by dose curve; tested in HEK293 cells; note: potency is the fitted concentration of half-maximal effect; % is set by controls: 0 for no effect and ±100 for the full control effect
Shiga toxin inh – A qHTS for Small Molecule Inhibitors of Shiga Toxin. Vero cells, Shiga toxin protein synthesis inhibition reporter. actives 9.2% (n = 290,000). inhibition, % at 38.7 µM. AID 2315, 2010; in the data active = inhibition mostly above about 28%, no sharp cut-off; inactive = mostly below about 43%; note: 0% is about no effect
Starred values were filed as active, the others as inactive; ? = inconclusive; . = no result given; + = active, no number; [ ] = another dose, or the depositor's remark. A selection: hits, their analogues and other compounds. The true share with any hit is near 19%. Unless noted, calls come from the whole dose curve; as a rule, active = well fitted inhibition curve with a large enough effect; inconclusive = small, poorly fitted or top-dose-only effect, or another doubt; inactive = no such curve, though single readings can be large or run the other way.

SMILES	Pf growth 48h	Pf growth 96h	CHX counter	LASV entry inh	MARV entry inh	Shiga toxin inh
O=C(O)c1ccc(N/N=C/c2cccc3nccnc23)cc1	153%	134%	27*	.	.	45*
N#CCSc1nc2ccc(N3CCCCC3)cc2c(=O)n1Cc1ccccc1	?	.	21*	?	-30%	38*
O=C(O)CCN1C(=O)C2C3CC(C2C1=O)C1C(c2ccccc2)c2sc(=O)[nH]c2SC31 (stereo not drawn)	2%	48%	-3	.	.	8
Cc1cccc2cc(/C=N/Nc3ccc(C(=O)O)cc3)c(Cl)nc12	217%	384%	68*	.	10%	128*
Cc1cccc2cc(CN(Cc3cccnc3)C(=O)c3ccccc3F)c(Cl)nc12	?	?	-1	-18%	?	-9
Fc1ccc(CNC(=S)Nc2cccc(C(F)(F)F)c2)cc1	?	30%	13*	?	?	18
COCC(C)NC(=O)c1ccccc1OC(C)=O (stereo not drawn)	-5%	.	-3	0%	-3%	-9
O=C(Nc1ccncc1)C1CC1c1ccccc1 (stereo not drawn)	?	.	2	-9%	?	-9
Cc1cc(N2CCN(C)CC2)nc2ccc(NC(=S)NCCCN3CCN(C)CC3)cc12	?	-10%	1	.	.	18
O=C(C(Br)=Cc1ccccc1)c1ccccc1	.	.	.	?	5µM*	.
CC(=O)c1ccc(NC(=O)c2cc(S(=O)(=O)N3CCOCC3)ccc2C)cc1	2%	?	11	-19%[46.1 µM]	.	-13
CC(Cl)C(=O)c1c[nH]c2ccccc12 (stereo not drawn)	?	-7%	-2	-10%	-4%[46.1 µM]	-5
Cc1cc(C)n(-c2ccc(C(=O)Nc3ccc(C)c(S(=O)(=O)N(C)C)c3)cc2)n1	?	12µM*	-2	?	?	-4
COCCNC(=O)c1ccc2c(=O)n(Cc3ccco3)c(SCC(=O)NC3CCCC3)nc2c1	.	12µM*	1	12%	5%	-12
Cn1ncc2c(Nc3ccc(Br)cc3)nc(Nc3ccc(Br)cc3)nc21	2.1µM*	9.3µM*	-4	-20%	?	1
C=CCn1c(SCC(=O)OCC)nc2cc(C(=O)NCc3ccco3)ccc2c1=O	.	7.4µM*	-6	1%	-2%	-2
COc1ccc(NC(=S)NNC(=O)c2ccc(S(=O)(=O)N3CCOCC3)cc2)cc1	-31%[1.15 µM]	-2%	-4	-5%	-26%[46.1 µM]	-6
Cc1cc(C(=O)NNC(=S)Nc2cccc(C(F)(F)F)c2)nn1C	19%	41%	18*	-13%[46.1 µM]	18%[46.1 µM]	33
Cc1ccc(C)n1-c1ccc(C#N)cn1	49%	-7%	2	15%	18%	22
CC(=O)Nc1cccc(C(=O)N/N=C/c2ccc(C)o2)c1	23%	26%	11	16%[46.1 µM]	5%[46.1 µM]	17
CN(C)S(=O)(=O)N1CCC(Oc2ccc(C(=O)NC3CCCCC3)cc2)CC1	?	13µM*	9	-15%	20%[46.1 µM]	14
c1ccc(CCCNc2ncccn2)cc1	69%	3.3µM*	32*	8%	4%	+
O=C(NNCc1ccc(O)cc1)c1ccccc1Cl	98%	107%	46*	.	.	39*
CCC(=O)N(CCc1ccccc1)Cc1cc2cc3c(cc2[nH]c1=O)OCO3	?	?	4	3%	5%	-19
O=C(C[n+]1ccc(-c2cc(C(=O)Nc3cccc(C(F)(F)F)c3)c3ccccc3n2)cc1)c1cccc([N+](=O)[O-])c1	?	3.3µM*	1	-24%[46.1 µM]	?	-2
SMILES	Pf growth 48h	Pf growth 96h	CHX counter	LASV entry inh	MARV entry inh	Shiga toxin inh
COc1cccc(N2CC(C(=O)Nc3nnc(SCC(=O)N4CCOCC4)s3)CC2=O)c1 (stereo not drawn)	?	?	2	8%	0%	-2
CCOc1ccccc1-c1cc(C(=O)Nc2ccc(C(=O)O)cc2)c2ccccc2n1	?	10µM*	-4	20%[46.1 µM]	-11%[46.1 µM]	-3
O=C(c1ccccc1)c1nccc2ccccc12	-13%	30%	-3	2%	?	-9
Cc1ccc2c(C)c(C(=O)N(Cc3ccc(F)cc3)C3CCS(=O)(=O)C3)oc2c1 (stereo not drawn)	-14%	?	-6	?	?	-3
Cc1cc(NC(=O)C(C)C)ncc1NC(=O)c1cccc(F)c1	-4%	?	-1	9%	-3%	0
COc1ccc(-c2cc(C(=O)Nc3cccnc3)no2)cc1OC	83%	31%	32*	-18%	?	60*
O=c1c2nccnc2[nH]c(=S)n1Cc1ccccc1Cl	?	?	-6	.	.	-12
O=C1c2ccccc2C(=O)N1SC1CCCCC1	55%	102%	15	-6%	2%	25
COc1ccc(N2C(=O)c3ccccc3NC2c2ccc(OC)c(COc3ccccn3)c2)cc1 (stereo not drawn)	-11%	-66%	16*	?	-18%	11
Nc1c2c(nc3cccc(Cl)c13)N(c1ccccc1)CC2	17%	7.4µM*	2	?	?	3
O=C(CN(C(=O)CCC(=O)Nc1nccs1)c1ccc2c(c1)OCO2)NCC1CCCO1 (stereo not drawn)	-14%	.	-3	2%	0%	-1
CC(=O)CC1OC(=O)C(Br)=C1NCc1ccccc1 (stereo not drawn)	-2%	7.4µM*	22*	?	18µM*	29
CCCN(CCC)CC(=O)Nc1cccc2c1OCO2	2%	12µM*	-1	17%	4%	-19
CCOc1cc(CNCC(C)C)cc(Cl)c1OCc1ccccc1	13µM*	5.2µM*	0	.	.	15
CC(Cc1cccs1)NC(=S)Nc1ccccc1 (stereo not drawn)	-1%	11%	18*	?	?	40*
O=C(Oc1ccc(Cl)cc1)N1CCOCC1	45%	?	16*	?	-3%	27*
Cc1csc(Nc2ccc(C(=O)O)cc2)n1	37%	45%	15	.	.	11*
O=C1NCCc2c1[nH]c1ccccc21	-5%	76%	10	9%	-14%	1
O=C(Cn1c(=O)n(CCc2ccccc2)c(=O)c2c3c(sc21)CCCC3)Nc1ccc(F)c(F)c1	.	.	.	-14%[46.1 µM]	-11%[46.1 µM]	.
COc1ccc(N=Nc2cc(C)c(O)c(CN3CCCCC3)c2)cc1	0.26µM*	0.26µM*	11	5%	-26%[46.1 µM]	16
O=C(Nc1nc2ccc(Cl)cc2s1)c1ccc(Br)o1	103%	128%	34*	?	?	87*
CCOC(=O)c1c(-c2ccc(F)cc2)csc1NC(=O)C1CC=CCC1C(=O)O (stereo not drawn)	-5%	2%	-2	9%[46.1 µM]	0%[46.1 µM]	10
CC(C)CC(NC(=O)C1CCC(C)CC1)C(=O)NCc1ccco1 (stereo not drawn)	-5%	-7%	2	.	.	-8
C/C(CC(=O)NCc1ccccc1)=N\NC(N)=S	?	?	6	-14%	?	-4

High-throughput results deposited in PubChem by National Center for Advancing Translational Sciences (NCATS).
